# Assay results: the supplement of paper PMC9492666
# Counter-ions that a name gives are not always drawn.
# How the values were obtained:
# Details in all cases: 72 h
# HCC1937 [1] = test: relative cell viability, compound + erastin, vs DMSO (fraction of DMSO control); higher = less growth inhibition
# MDA-MB-231 [2] = test: as above
# HCC1937 [3] = test: relative cell viability, compound + RSL3, vs DMSO (fraction of DMSO control); higher = less growth inhibition
# MDA-MB-231 [4] = test: as above
# HCC1937 [5] = test: relative cell viability, compound alone, vs DMSO (fraction of DMSO control); higher = less growth inhibition
# MDA-MB-231 [6] = test: as above
# 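For relative cell viability, compound + RSL3, vs DMSO in this document: breast cancer cell viability read out with the CCK-8 kit after co-treatment of each compound with the ferroptosis inducer RSL3.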
# 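For relative cell viability, compound + erastin, vs DMSO in this document: viability read by CCK-8 kit in 96-well plates, part of a combination screen pairing lipid-metabolism-targeting compounds with erastin.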
# 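For relative cell viability, compound alone, vs DMSO in this document: viability read out with the CCK-8 kit in 96-well plates, screening a set of 303 compounds acting on lipid metabolism targets.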
smiles,measurement,setting,value
NC(N)=N/N=C/c1cccc(Cl)c1Cl [Raphin1 acetate] + CCOc1ccccc1-n1c(C(C)N2CCN(C(=O)COc3ccc(Cl)cc3)CC2)nc2ccccc2c1=O [erastin],relative cell viability,HCC1937 [1],0.718
same,relative cell viability,MDA-MB-231 [2],0.588
C/C=C/c1cc(OC)c(OC)cc1OC [alpha-Asarone] + COC(=O)c1ccc([C@H]2c3[nH]c4ccccc4c3C[C@H](C(=O)OC)N2C(=O)CCl)cc1 [RSL3],relative cell viability,HCC1937 [3],0.452
same,relative cell viability,MDA-MB-231 [4],0.541
O=C(Oc1ccc([N+](=O)[O-])cc1)N1CCC(C(O)(c2ccc3c(c2)OCO3)c2ccc3c(c2)OCO3)CC1 + CCOc1ccccc1-n1c(C(C)N2CCN(C(=O)COc3ccc(Cl)cc3)CC2)nc2ccccc2c1=O [erastin],relative cell viability,HCC1937 [1],0.556
same,relative cell viability,MDA-MB-231 [2],0.641
CCOC(=O)c1c(NC(=O)CN2CCN(C(=O)c3ccco3)CC2)sc2c1CCC2 + CCOc1ccccc1-n1c(C(C)N2CCN(C(=O)COc3ccc(Cl)cc3)CC2)nc2ccccc2c1=O [erastin],relative cell viability,HCC1937 [1],0.647
same,relative cell viability,MDA-MB-231 [2],0.839
C[C@@]12C[C@@H](c3ccoc3)OC(=O)[C@@H]1CC[C@]1(C)[C@H]2[C@@H]2C=C[C@@]1(O)C(=O)O2 [Columbin] + COC(=O)c1ccc([C@H]2c3[nH]c4ccccc4c3C[C@H](C(=O)OC)N2C(=O)CCl)cc1 [RSL3],relative cell viability,HCC1937 [3],0.564
same,relative cell viability,MDA-MB-231 [4],0.642
O=C(CBr)c1ccc(O)cc1 [PTP Inhibitor I],relative cell viability,HCC1937 [5],1.17
same,relative cell viability,MDA-MB-231 [6],0.937
O=C(CBr)c1ccc(O)cc1 [PTP Inhibitor I] + COC(=O)c1ccc([C@H]2c3[nH]c4ccccc4c3C[C@H](C(=O)OC)N2C(=O)CCl)cc1 [RSL3],relative cell viability,HCC1937 [3],0.674
same,relative cell viability,MDA-MB-231 [4],0.577
CC(C)=CCC[C@](C)(O)[C@H]1CC[C@]2(C)[C@@H]1[C@H](O)C[C@@H]1[C@@]3(C)CC[C@H](O)C(C)(C)[C@@H]3[C@@H](O[C@@H]3O[C@H](CO)[C@@H](O)[C@H](O)[C@H]3O)C[C@]12C [Ginsenoside Rh1] + COC(=O)c1ccc([C@H]2c3[nH]c4ccccc4c3C[C@H](C(=O)OC)N2C(=O)CCl)cc1 [RSL3],relative cell viability,HCC1937 [3],0.654
same,relative cell viability,MDA-MB-231 [4],0.679
CC1(C)CC[C@]2(C(=O)O[C@@H]3O[C@H](CO)[C@@H](O)[C@H](O)[C@H]3O)CC[C@]3(C)C(=CC[C@@H]4[C@@]5(C)CC[C@H](O[C@@H]6O[C@H](C(=O)O)[C@@H](O)[C@H](O)[C@H]6O[C@@H]6O[C@H](CO)[C@@H](O)[C@H](O)[C@H]6O)C(C)(C)[C@@H]5CC[C@]43C)[C@@H]2C1 [Ginsenoside Ro] + CCOc1ccccc1-n1c(C(C)N2CCN(C(=O)COc3ccc(Cl)cc3)CC2)nc2ccccc2c1=O [erastin],relative cell viability,HCC1937 [1],0.703
same,relative cell viability,MDA-MB-231 [2],0.726
C[C@]12CC[C@@H](O)C[C@@H]1CC[C@@H]1[C@@H]2CC[C@]2(C)C(=O)CC[C@@H]12 [Androsterone],relative cell viability,HCC1937 [5],1.33
same,relative cell viability,MDA-MB-231 [6],1.08
O=C1C=CC[C@@H]2[C@H]3CCCN4CCC[C@@H](CN12)[C@@H]34 [Sophocarpine] + COC(=O)c1ccc([C@H]2c3[nH]c4ccccc4c3C[C@H](C(=O)OC)N2C(=O)CCl)cc1 [RSL3],relative cell viability,HCC1937 [3],0.621
same,relative cell viability,MDA-MB-231 [4],0.502
CCC1=N[C@H]2C[C@@]3(C(=O)N(OC)c4ccccc43)[C@H]3CC1[C@@H]2CO3 [Humantenmine],relative cell viability,HCC1937 [5],0.922
same,relative cell viability,MDA-MB-231 [6],0.978
O=C(NCCN1CCC2(CC1)C(=O)NCN2c1ccccc1)c1ccc2ccccc2c1,relative cell viability,HCC1937 [5],0.491
same,relative cell viability,MDA-MB-231 [6],0.689
C/C=C/c1cc(OC)c(OC)cc1OC [alpha-Asarone],relative cell viability,HCC1937 [5],0.855
same,relative cell viability,MDA-MB-231 [6],0.976
O=C(Oc1ccc([N+](=O)[O-])cc1)N1CCC(C(O)(c2ccc3c(c2)OCO3)c2ccc3c(c2)OCO3)CC1,relative cell viability,HCC1937 [5],0.911
same,relative cell viability,MDA-MB-231 [6],0.901
Cc1cc(SCc2sc(-c3ccc(C(F)(F)F)c(F)c3)nc2C)ccc1OCC(=O)O + COC(=O)c1ccc([C@H]2c3[nH]c4ccccc4c3C[C@H](C(=O)OC)N2C(=O)CCl)cc1 [RSL3],relative cell viability,HCC1937 [3],0.59
same,relative cell viability,MDA-MB-231 [4],0.668
"CC(C)=CCC(O)C1=CC(=O)c2c(O)ccc(O)c2C1=O (single isomer, unassigned; (+)) [(+)-Shikonin] + CCOc1ccccc1-n1c(C(C)N2CCN(C(=O)COc3ccc(Cl)cc3)CC2)nc2ccccc2c1=O [erastin]",relative cell viability,HCC1937 [1],0.159
same,relative cell viability,MDA-MB-231 [2],0.494
COc1ccc(CN2CCNCC2)c(OC)c1OC [Trimetazidine dihydrochloride],relative cell viability,HCC1937 [5],1.09
same,relative cell viability,MDA-MB-231 [6],0.823
CCC1=N[C@H]2C[C@@]3(C(=O)N(OC)c4ccccc43)[C@H]3CC1[C@@H]2CO3 [Humantenmine] + COC(=O)c1ccc([C@H]2c3[nH]c4ccccc4c3C[C@H](C(=O)OC)N2C(=O)CCl)cc1 [RSL3],relative cell viability,HCC1937 [3],0.585
same,relative cell viability,MDA-MB-231 [4],0.679
